Sampled rows, rich in hits. Any-hit rate of the full collection: about 1.2%.
zVAD death inh: blocks zVAD induced death of L929 cells; L929 zVAD necroptosis rescue, ATP luminescence, 24 h; with zVAD 60 µM; viability rescue, % at 10 µM; 220,000 compounds, 0.38% hits; AID 1377;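 active = activation, scaled between plate controls, above about 75%, limit read from the data; inactive = activation under that limit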
TNF death inh: inhibitors of TNF-alpha induced necroptosis in Jurkat FADD-/- cells. Jurkat FADD-/- TNF necroptosis rescue, ATP luminescence, 24 h; 0 = TNF only, 100 = no-TNF cells. activation (protection from cell death), % at 10 µM. 220,000 compounds, 0.068% hits. AID 463075;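 active = activation, meaning protection from cell death, of at least 50% relative to plate controls; inactive = activation below 50%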;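 also: necroptosis triggered by 40 ng/mL TNF-alpha added together with compound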
EBV gp42 inh: inhibitors of Epstein-Barr virus glycoprotein 42. Q1HVG2. Fluorescence polarization binding assay, mP read-out. inhibition, % (tested at 21.74 µM). 220,000 compounds, 0.42% hits. AID 1085; in the data active = inhibition above about 50%
Target sequence (Q1HVG2 whole entry, looked up): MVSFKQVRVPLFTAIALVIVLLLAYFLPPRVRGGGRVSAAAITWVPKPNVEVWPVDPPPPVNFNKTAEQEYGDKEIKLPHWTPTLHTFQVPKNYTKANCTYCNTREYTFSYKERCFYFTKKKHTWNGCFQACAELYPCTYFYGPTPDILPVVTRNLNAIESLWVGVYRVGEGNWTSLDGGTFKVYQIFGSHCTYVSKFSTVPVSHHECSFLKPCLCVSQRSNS
eIF4E-4G inh: inhibitors of eIF4E and eIF4G interaction in translation initiation; P63073+Q04637; TR-FRET eIF4E-eIF4GI(517-606) binding, 2 h; inhibition, % at 21.7 µM; 220,000 compounds, 0.37% hits; AID 782;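 active = inhibition above about 30%, limit read from the data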
Of the large screens only hits and unclear results are named; the others gave an inactive call; [ ] = remark or other dose.

O=C(N/N=C/c1cc(Br)cc(Br)c1O)c1ccncc1	none
O=C(OCc1nnc(-c2ccccc2)o1)c1ccc(Cl)cc1	none
CCN1/C(=C2\OC(=S)N(C)C2=O)Sc2ccccc21	none
O=C(CSc1ncn(-c2ccccc2)n1)N1CCc2ccccc21	eIF4E-4G inh 31[fluorescence artefact?]
O=C1Nc2cc3c(cc2C1=O)sc1ccccc13	none
CC(=O)Nc1ccc(NC2=Nc3ccccc3N3C2=Nc2c(c(C)nn2-c2ccccc2)C3c2ccccc2)cc1 (stereo unspecified)	EBV gp42 inh 71
COc1cc(C2c3c(oc4ccccc4c3=O)C(=O)N2c2nccs2)ccc1O (stereo unspecified)	none
CC(C)C(NC(=O)C12CC3CC(CC(C3)C1)C2)C(=O)NC1=NCCS1 (stereo unspecified)	eIF4E-4G inh 40
Cc1cc(-c2csc(NC(=O)c3ccc(=O)[nH]c3)n2)c(C)n1Cc1ccco1	eIF4E-4G inh 46
Cc1n[nH]c(=S)n1/N=C/c1ccc(-c2ccccc2[N+](=O)[O-])o1	none
Cc1cccc(NC(=O)CCS(=O)(=O)c2cccc3nsnc23)c1C	none
O=C(Nc1ccc2nc(-c3ccco3)c(-c3ccco3)nc2c1)N1CCCCCC1	EBV gp42 inh 78
Cc1ccc(S(=O)(=O)NCC(=O)N(CC(=O)NCC2CCCO2)Cc2ccco2)cc1 (stereo unspecified)	none
O=C(N/N=C/c1cc(Cl)cc(Cl)c1O)c1ccncc1	EBV gp42 inh 57
COc1ccc(CCNC(=O)CCNC(=O)c2ccc(Br)cc2)cc1OC	eIF4E-4G inh 37
CCN(CC)c1ccc2cc(C(=O)NNC(=O)c3ccc(S(=O)(=O)N4CCCCC4)cc3)c(=O)oc2c1	EBV gp42 inh 174
CC1C2C(C)N(C)C(=O)N(C)C2N(C)C(=O)N1C (stereo unspecified)	EBV gp42 inh 65
N#CC1(NC(=O)CN2CCc3ccccc3C2)CCCC1	none
NC(=O)c1ccc(N=Nc2c(O)c3ccccc3[nH]c2=O)cc1	EBV gp42 inh 65
CCCNS(=O)(=O)c1ccc(NC(=O)c2ccccn2)cc1	none
CN(c1ncc(C(F)(F)F)cc1Cl)N1C(=O)C2ONC3(C(=O)CC(C)(C)CC3=O)C2C1=O (stereo unspecified)	none
CCN1/C(=C2\SC(=S)N(Cc3ccccc3)C2=O)Sc2ccccc21	EBV gp42 inh 53
COc1cc(N=Nc2c(O)c3ccccc3[nH]c2=O)c(OC)cc1N=Nc1ccccc1	none
C[n+]1cccc(C2C(C#N)=C(N)Oc3c2ccc2ccccc32)c1 (stereo unspecified)	none
COCCCNC(=O)c1ccc2c3c(onc13)-c1ccccc1C2=O	EBV gp42 inh 184
CCOc1ccc(-c2csc(NC(=O)CSC3=NC(=O)CN3C(C)=O)n2)c2ccccc12	EBV gp42 inh 130
CCCCCCN1C=CC(=C/C=C(\C#N)C(=O)OCC)C=C1	none
O=[N+]([O-])c1cccc(-c2ccc(/C=N/n3c(-c4ccccc4)n[nH]c3=S)o2)c1	eIF4E-4G inh 75[fluorescence artefact?]
Nc1nc2c(s1)CCc1c-2cnn1-c1ccccc1	eIF4E-4G inh 39
CC(=O)ONC(=Nc1ccccc1)c1nonc1N	none
COc1ccc(/C=C2\SC(=O)N(CC(=O)NNC(=O)c3ccccc3O)C2=O)cc1	EBV gp42 inh 58
C/C=C(\C)C(=O)Nc1cccc(C2=NOC3(C2)C[C@@H](C(N)=O)N(C(=O)/C(C)=C/C)C3)c1 (stereo partly specified)	eIF4E-4G inh 96
COCCCNC(=S)Nc1c(C)cc(C)cc1C	none
Cc1ccc(C(=O)c2coc3cc([N+](=O)[O-])c(O)c([N+](=O)[O-])c23)cc1	none
O=C1/C(=C/C=C/c2ccco2)SC(=S)N1NS(=O)(=O)c1ccccc1	eIF4E-4G inh 34
N#C/C(=C/c1cn[nH]c1-c1ccc(Br)cc1)C(=O)O	none
O=C(CN1C(=O)S/C(=C\c2ccccc2)C1=O)NNC(=O)c1ccccc1O	none
O=C(CCS(=O)(=O)c1cccc2nsnc12)NCc1ccccc1Cl	eIF4E-4G inh 33
Nc1c(C(=O)NCc2cccnc2)sc(=S)n1-c1ccccc1	eIF4E-4G inh 33
CCN(CC)c1ccc2cc(S(=O)(=O)c3ccc(C)cc3)c(=O)oc2c1	EBV gp42 inh 142
CCCCCCn1c(=O)[nH]c2nc3cc(N)ccc3nc2c1=O	EBV gp42 inh 148
CCCCCn1c(N)c(-c2nc3ccccc3s2)c2c([N+](=O)[O-])nn(CC)c(=O)c21	none
O=C(NCc1n[nH]c(=S)n1-c1ccc(Cl)c(Cl)c1)c1ccc(S(=O)(=O)N2CCOCC2)cc1	none
CCN(CC)S(=O)(=O)c1cccc(N=Nc2c(O)c3ccccc3oc2=O)c1	none
CCOC(=O)Cn1c2ccc(OC)cc2c2nc3ccccc3nc21	EBV gp42 inh 64
COc1ccc(S(=O)(=O)N2CCC(C(=O)NCc3cccc(OC)c3)CC2)cc1	eIF4E-4G inh 47
Cc1nc(N)sc1C(=O)N1N=N1	none
S=c1[nH]nc(-c2ccc(Cl)cc2)n1/N=C/c1cccs1	eIF4E-4G inh 95
C=CCn1c(-c2cc(OC)c(OC)c(OC)c2)n[nH]c1=S	eIF4E-4G inh 44
O=S(=O)(N/N=C/c1ccc(N2CCOCC2)cc1)c1ccc(Br)cc1	none
CN(C)c1ccc(/C=C2\SC(=O)N(CC(O)Cn3c4ccccc4c4ccccc43)C2=O)cc1 (stereo unspecified)	EBV gp42 inh 115
CN1C(=O)N(C)C2C1NC(=O)N2C (stereo unspecified)	none
Cc1cccc(-n2c(=O)c3c4c(sc3n3c(=S)[nH]nc23)CCC4)c1	eIF4E-4G inh 32
COc1ccc2c(c1)c1nc3ccccc3nc1n2Cc1ccc(OC)c(OC)c1	EBV gp42 inh 59
O=C1C(=Cc2ccc(Br)o2)C(=O)c2ccccc21	EBV gp42 inh 65, eIF4E-4G inh 38[fluorescence artefact?]
C/C(=N\NC(=O)CCc1ccc(S(=O)(=O)N2CCOCC2)cc1)c1ccccc1Cl	none
CC(C)CN(C(=O)CN1CCN(c2ccc([N+](=O)[O-])cc2)CC1)c1c(N)n(CC(C)C)c(=O)[nH]c1=O	none
Cc1ccc(OCCn2c(C3CC(=O)N(Cc4ccccc4)C3)nc3ccccc32)cc1 (stereo unspecified)	EBV gp42 inh 73
NC(=O)COC(=O)c1cccc(NS(=O)(=O)/C=C/c2ccccc2)c1	none
O=C(O)c1ccc(-c2cccc([N+](=O)[O-])c2)o1	none
Cc1nn(C)c(C)c1N1C(=O)c2cccc3c(N)ccc(c23)C1=O	EBV gp42 inh 169
CCCN1C=CC(=C/C=C(\C#N)C(=O)OCC)C=C1	zVAD death inh 89
Cc1ccc(C(=O)O)cc1-c1ccc(C=C2C(=O)c3ccccc3C2=O)o1	none
CCCCc1ccc(NC(=S)Nc2ccc(Cl)c(S(=O)(=O)N(C)C)c2)cc1	none
CCCCCn1c(N)c(-c2nc3ccccc3o2)c2c([N+](=O)[O-])nn(C)c(=O)c21	EBV gp42 inh 69
CC1(C)CC(=O)C/C(=N\NC(=O)CCc2ccc(S(=O)(=O)N3CCOCC3)cc2)C1	none
CCC(CO)Nc1nc2ccc(Cl)cc2c2ccccc12 (stereo unspecified)	none
Cc1ccc(C2=N/C(=C\c3c(C)nn(-c4ccccc4)c3N3CCCC3)C(=O)O2)cc1	EBV gp42 inh 93
O=c1c2c3c(sc2n2c(=S)[nH]nc2n1-c1ccccc1)CCC3	eIF4E-4G inh 38

High-throughput results (PubChem)
